Screening results as filed in PubChem.
DT40 TDP1 CPT = qHTS for Inhibitors of human tyrosyl-DNA phosphodiesterase 1 (TDP1): qHTS in cells in presence of CPT; 420,000 tested, 12% active; chicken DT40 Tdp1-/-;hTDP1 cells + 20 nM CPT, ATP luminescence, 48 h; Potency, µM (doses to about 46.2 µM), actives largely listed as inhibitors; further: nearly all actives have a fitted effect of over 55% in size
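Chicken DT40 Tdp1-/- cells stably complemented with human TDP1 were seeded at 400 cells/well in medium containing 20 nM camptothecin, exposed to pin-transferred compounds, and grown at 37 °C for at least 48 hr. Viability was read as ATP luminescence.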
TDP1 block = qHTS Assay for Inhibitors of Tyrosyl-DNA Phosphodiesterase (TDP1); recombinant TDP1, AlphaScreen DNA substrate cleavage; Potency, µM (titrated, usually from 130 µM), hits mostly inhibitors; 350,000 tested, 0.28% active; AID 485290, 2010; further: nearly all actives have a fitted effect of over 40% in size
Target sequence (Q9NUW8 whole entry, looked up): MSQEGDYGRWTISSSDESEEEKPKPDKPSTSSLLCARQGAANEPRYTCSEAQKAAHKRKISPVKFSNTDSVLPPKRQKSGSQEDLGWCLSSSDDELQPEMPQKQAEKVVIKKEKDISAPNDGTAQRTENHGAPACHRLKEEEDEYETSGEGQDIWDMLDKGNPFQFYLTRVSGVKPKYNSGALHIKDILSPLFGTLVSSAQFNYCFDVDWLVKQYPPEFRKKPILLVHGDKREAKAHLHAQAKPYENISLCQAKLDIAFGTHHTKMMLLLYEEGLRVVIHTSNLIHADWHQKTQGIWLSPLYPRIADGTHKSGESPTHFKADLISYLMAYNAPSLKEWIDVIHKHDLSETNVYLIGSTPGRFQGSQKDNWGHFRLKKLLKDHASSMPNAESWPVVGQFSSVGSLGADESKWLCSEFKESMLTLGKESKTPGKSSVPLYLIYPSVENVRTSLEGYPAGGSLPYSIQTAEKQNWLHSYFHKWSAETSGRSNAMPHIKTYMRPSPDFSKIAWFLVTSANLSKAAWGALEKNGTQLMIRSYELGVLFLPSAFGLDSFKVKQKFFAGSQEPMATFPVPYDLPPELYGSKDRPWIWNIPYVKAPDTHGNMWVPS
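Here, a 5' biotin and 3' phosphotyrosine-FITC DNA oligonucleotide reports Tdp1 activity: intact substrate bridges AlphaScreen beads, while cleavage leaves a 3' phosphate and drops signal. All incubations at room temperature.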
DT40 TDP1 no CPT = qHTS for Inhibitors of human tyrosyl-DNA phosphodiesterase 1 (TDP1): qHTS in cells in absence of CPT. DT40 Tdp1-/- hTDP1 cells, no CPT, ATP luminescence, 48 h. Potency, µM (doses to about 46.2 µM), hits mostly inhibitors. 420,000 tested, 15% active; further: nearly all actives have a fitted effect of over 55% in size
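DT40 Tdp1-/-;hTDP1 cells, no CPT (DMSO vehicle only), 400 cells/well; compounds pin-transferred; ≥48 hr, 37 °C; CellTiter-Glo 30 min RT dark, luminescence read.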
Gal4-VP16 FLuc = VP16 counterscreen qHTS for inhibitors of ROR gamma transcriptional activity. 310,000 tested, 3.5% active. AID 2546, 2010. Potency, µM (highest dose often 53.6 µM), hits mostly inhibitors. Drosophila S2 Gal4-VP16 UAS-luciferase, luminescence, 20 h;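 further: Gal4-VP16 expression switched on by copper sulfate through the metallothionein promoter; nearly all actives have a fitted effect of over 50% in size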
RORgamma inh = qHTS for inhibitors of ROR gamma transcriptional activity; Nuclear receptor ROR-gamma (Mus musculus), P51450; Potency, µM (top dose mostly 53.6 µM), actives largely listed as inhibitors; 310,000 tested, 5.4% active; Drosophila S2 Gal4-RORgamma UAS-luciferase reporter, 20 h; further: nearly all actives have a fitted effect of over 60% in size
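ROR gamma transcriptional activity was tracked as Gal4-UAS luciferase output in stably transfected Drosophila Schneider cells, with compound added 1 hr before 700 uM copper sulfate induction and a 20 hr ambient-temperature incubation.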
Hits are given with their value; – = inactive; ? = inconclusive; · = no result shown. Sampled rows, rich in hits. Any-hit rate of the full collection: about 19%. The call rests on the fitted dose curve; in most records, active means well fitted curve in the direction sought with a large enough effect; inconclusive means small, poorly fitted or top-dose-only effect, or another doubt; inactive means no such curve, though single readings can be large; an effect the other way counts as inactive or inconclusive.

SMILES	DT40 TDP1 CPT	TDP1 block	DT40 TDP1 no CPT	Gal4-VP16 FLuc	RORgamma inh
CCn1cc(S(=O)(=O)c2ccc(OC)cc2)c(=O)c2cc(OC)ccc21	–	–	–	?	–
O=S(=O)(c1cccc2ccccc12)N1CCN(c2nc(-c3cccs3)nc3ccccc23)CC1	?	–	10µM	·	·
O=C(NCC(c1cccs1)S(=O)(=O)c1cccs1)c1cccc(F)c1 (stereo not drawn)	16µM	–	18µM	·	·
COc1ccccc1NC(=S)N(CCN1CCOCC1)Cc1ccccc1F	–	–	?	–	–
CCOC(=O)CNC(=O)CSc1cc(C)nc2ccc(OC)cc12	–	–	–	–	–
CN1C(=O)CS(=O)c2ccc(C(=O)NCCC3=CCCCC3)cc21 (stereo not drawn)	?	–	?	?	–
CCOc1ccc(N(CC(=O)N2CCN(c3ccccc3OC)CC2)S(=O)(=O)c2ccc(F)cc2)cc1	?	–	?	–	–
CCCS(=O)(=O)n1nc(-c2ccc(C)cc2)cc1N	–	–	–	–	?
C/C(Cn1cnc([N+](=O)[O-])n1)=N\NC(=O)c1ccc(O)cc1O	–	–	–	?	0.2µM
C=CCSc1nc(N)c(C(=O)Nc2ccccc2OC)cc1C(=O)Nc1ccccc1	8.2µM	–	8.2µM	–	–
Cc1nnc(NC(=O)CCCN2C(=O)c3ccccc3C2=O)s1	–	–	–	–	–
Cc1ccc(NC(=O)CN2C(=O)NC(C)(C3CC3)C2=O)c(C)c1 (stereo not drawn)	–	–	–	·	·
Cc1oc(-c2ccc(Cl)cc2)cc1C(=O)N1CCC1(C)C(=O)O (stereo not drawn)	29µM	·	?	·	·
COC(=O)c1ccc(NCc2c(O)ccc(O)c2Br)cc1Cl	2.6µM	·	4.6µM	·	·
O=[N+]([O-])c1ccc(N2CCN(c3nc(-c4ccc(Cl)cc4)cs3)CC2)cc1	?	–	12µM	–	–
CN(CCc1ccccc1)C(=O)c1ccc(NC(=O)Cc2cccc(NC(=O)C3CCN(C(=O)C4CCC4)CC3)c2)cc1	16.4µM	·	20.6µM	·	·
Cc1ccc(C)c(N2CCN(C(=O)CSc3ccsc3[N+](=O)[O-])CC2)c1	?	–	?	–	?
CCOc1ccc(CC(=O)Nc2c(C(=O)c3ccc(C)cc3)oc3ccccc23)cc1OCC	?	–	18µM	·	·
O=C1CCc2cc(S(=O)(=O)Nc3cccc(-c4ccccc4)c3)ccc2N1	·	–	·	·	·
Cc1cc(OC(C)C(=O)NCCCN2CCCC2=O)c2c(C)c(C)c(=O)oc2c1 (stereo not drawn)	–	–	–	–	–
CCCn1c(SCC(=O)Nc2cccc(Cl)c2Cl)n[nH]c1=O	–	–	–	–	–
O=C(Nc1cccc(-c2ccc(N3CCOCC3)nn2)c1)c1cccc(Cl)c1	–	·	21µM	·	·
O=C(NCc1ccccc1)C1CCN(c2nc(-c3ccccc3)nc3c2CCC3)CC1	18.4µM	–	20.6µM	–	–
O=C(N/N=C/c1ccc(O)c(O)c1)NC12CC3CC(CC(C3)C1)C2	12µM	·	15µM	–	–
CC(C)c1cccc(-c2ccc3c(c2)S(=O)(=O)c2cccc(C(=O)NCc4ccccc4Cl)c2C3=O)c1	2.6µM	–	6.5µM	·	·
SMILES	DT40 TDP1 CPT	TDP1 block	DT40 TDP1 no CPT	Gal4-VP16 FLuc	RORgamma inh
O=C(Nc1ccc2cn[nH]c2c1)c1c(Cl)cccc1Cl	–	–	?	–	–
CCCN1C(=O)c2cccc3c(N4CCCCC4)ccc(c23)C1=O	?	–	?	–	–
Cn1cnnc1SCC(=O)N1CCc2ccccc2C1	–	·	–	·	·
O=C(NNC(=O)C1CCN(S(=O)(=O)c2ccccc2)CC1)c1ccccc1O	7.3µM	–	26µM	–	–
COc1cccc(OCc2cc(C3Nc4ccccc4C(=O)N3Cc3ccco3)ccc2OC)c1 (stereo not drawn)	?	–	?	–	–
Cc1nn(-c2ccccc2)c2sc(C(=O)Nc3ccccc3Br)cc12	·	–	·	·	·
COc1ccc(-c2nnc3n2N=C(c2cc(OC)ccc2OC)CS3)cc1	·	–	·	–	–
Cc1nnc(SCC(=O)c2cc(C)n(C3CC3)c2C)s1	–	–	?	–	–
Cc1csc(-c2coc3cc(O)cc(C)c3c2=O)n1	16µM	–	?	?	?
O=C(c1cccc2ccccc12)N1CCN(c2ccc([N+](=O)[O-])c(N3CCOCC3)c2)CC1	9.2µM	–	21µM	–	?
O=C(CSc1nc(-c2ccc(F)cc2)cs1)NCC1CCCO1 (stereo not drawn)	–	–	20.6µM	·	·
CSc1ccc(CN2CCCC(CO)(Cc3ccccc3)C2)cc1 (stereo not drawn)	?	–	?	–	–
Cc1sc(N/N=C/c2cccs2)nc1-c1ccccc1	?	–	18µM	10µM	7.1µM
CN(C)c1nc(SCCOC(=O)c2ccccc2)nc(N(C)C)n1	–	?	–	–	–
COc1cc(OC)cc(C(=O)Nc2nnc3n2CCS3)c1	–	–	?	·	·
CC(=O)c1ccc(N2CCN(C(=O)C3CCN(S(=O)(=O)c4ccc(Br)s4)CC3)CC2)cc1	?	–	16µM	·	·
O=c1ccnc(SCn2nnc3ccccc3c2=O)[nH]1	–	–	–	–	–
Cc1c(CC(=O)N2CCC(C(N)=O)CC2)c(=O)oc2cc3c(cc12)CCC1(CCCCC1)O3	?	·	?	–	–
